Source: PubChem BioAssay (NCI)
This is part of a sample that, as a whole, favours compounds with a hit. Of some 83,000 tested, about 20% had one in any assay.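 The endpoint reported here, percent growth, reads 100 for growth as untreated, 0 for no net growth and -100 for all cells dead.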 Unmarked numbers belong to inactive results. Activity calls are given as the source filed them. How the source made its calls: active means growth percent below 10; inactive means the rest.

The compounds below were run on OVCAR-3 ovarian (assay: NCI-60 one-dose screen, 48 h (100 = growth as untreated, 0 = no growth, -100 = all killed)). Conditions: 10 µM unless noted.
`O=C(Nc1ccc(O)cc1)C(Cl)(Cl)Cl` was tested, and the growth was 124%. In the case of `CCCOC(=O)N[C@H]1CCc2c(Br)c(OC)c(OC)c(OC)c2-c2ccc(SC)c(=O)cc21`, the growth is reported as -16.8% (active). `CCOC(=O)[C@@H](C)C[C@H](Cc1ccccc1)NC(=O)c1csc([C@@H](C[C@H](C(C)C)N(C)C(=O)[C@@H](NC(=O)[C@H]2CCCCN2C)C(C)(C)CC)OC(C)=O)n1` was tested, and the growth was 2.01% (active). Work on `CN1CC(CNC(=O)OCc2ccccc2)CC2c3cccc4c3c(cn4C)CC21` (centres undefined) yielded a growth of 61.9%. For `COc1ccc(NC([Se])=NC23CC4CC(CC(C4)C2)C3)cc1`, the growth was -32.3% (active). For `ClCCN(CCCl)c1ccc(/C=N\N=C\c2ccc(N(CCCl)CCCl)cc2)cc1`, the growth was 55.7%. For `C[C@@]12CC=C3c4nc(Nc5cccc(O)c5)sc4CC[C@]3(C)[C@H]1CC[C@]1(C)C(=O)CC[C@@H]21`, the growth was -3.79% (active). `O=[N+]([O-])/C=C\c1ccc(Cl)c(Cl)c1` showed a growth of 44.6%. `CC(C)OC(=O)[C@H](C)NP(=O)(Oc1ccccc1)C1CCCN(O)C1=O` (some centres undefined) showed a growth of 99.4%. With `COC(=O)CCC1=C(C)c2cc3[n-]c(cc4nc(cc5[n-]c(cc1n2)c(CCC(=O)OC)c5C)C=C4C)cc3C.[Cd+2]` the growth was -58.1% (active). `C=CCn1cc(C=C2C(=O)N(C)C(=O)N(C)C2=O)c2ccccc21` showed a growth of 96.1%. With `COC(=O)[C@@H](C)C[C@H](Cc1ccccc1)NC(=O)c1nc([C@@H](C[C@H](C(C)C)N(C)C(=O)[C@@H](NC(=O)[C@H]2C[C@H](O)CCN2C)C(C)C)OC(C)=O)sc1C(C)C` the growth was 2.66% (active). `N#CC1C(C#N)C2CCC1C1C2N1c1ccccc1` (centres undefined) gave a growth of 107%. Compound `CC(C)(NC(=O)O[C@@H]1CN2CCC1CC2)c1csc(-c2ccc(F)cc2)n1` has a growth of 109%. `CCC(C)(C)[C@H](NC(=O)[C@H]1CCCCN1C)C(=O)N(C)[C@H](C[C@@H](OC(C)=O)c1nc(C(=O)N[C@@H](Cc2ccccc2)C[C@H](C)C(=O)O)cs1)C(C)C` was tested, and the growth was 5.97% (active). Work on `C[C@]12CCc3sc(-c4ccccc4O)nc3C1=CC[C@@H]1[C@@H]2CC[C@]2(C)C(=O)CC[C@@H]12` yielded a growth of 104%. Work on `CCOC(=O)N1CC1` yielded a growth of 111%. With `N#CC1(C#N)C(c2ccc(N(CCCl)CCCl)cc2)OC23CCCCC2C1(C#N)C(=N)O3` (centres undefined) the growth was 98.5%. Compound `C=CCCCN=C=S` has a growth of 57.8%. `Cc1cccc(N2CCN(C(C)C#N)CC2)c1` (centres undefined) gave a growth of 109%. `O=C(Nc1ccc([N+](=O)[O-])cc1)C(Cl)(Cl)Cl` showed a growth of 117%. `COP(=S)(N1CC1)N1CC1` gave a growth of 113%. `O=C(N/N=C\c1ccc(N(CCCl)CCCl)cc1)c1cccc([N+](=O)[O-])c1` showed a growth of 83.2%. For `CC(=O)OC[C@]1(C)C=C2C(=O)[C@](C)(O)C3(CC3)C(C)=C2[C@H]1O`, the growth was -29.4% (active). Work on `CS(=O)(=O)CCN1CC2CCCC(C2)C1` yielded a growth of 110%. In the case of `CCOC(=O)[C@@H](C)C[C@H](Cc1ccccc1)NC(=O)c1csc([C@@H](C[C@H](C(C)C)N(C)C(=O)[C@@H](NC(=O)[C@H]2C[C@H](O)CCN2C)C(C)C)OC(C)=O)n1`, the growth is reported as 5.22% (active). For `CNCc1cccnc1`, the growth was 115%. `Cn1cc(C=O)c2nccnc21` showed a growth of 125%. `Cc1cc(N(CCCl)CCCl)ccc1C=Nc1ccccc1-c1ccccc1` gave a growth of 88.3%. In the case of `CNC(=O)Oc1ccc2c(c1)OCO2`, the growth is reported as 119%. In the case of `COc1ccc(N(CC(=O)NCCC[Te]c2ccccc2)C(=O)CCSC2=C(C)C(=O)c3ccccc3C2=O)cc1`, the growth is reported as -40.4% (active). With `Cn1cccc1C1CC(=O)N(CCC[Se]C#N)C1=O` (centres undefined) the growth was -45.5% (active). `CC1(C)[C@H](O)[C@H](F)C[C@@]2(C)Oc3ccc(C(=O)Nc4ccc5c(c4)NC(=O)C54CCN(CCCCC#N)CC4)cc3C[C@H]12` gave a growth of 61.3%. `CCOC(=O)[C@@H](C)C[C@H](Cc1ccccc1)NC(=O)c1nc([C@@H](C[C@H](C(C)C)N(C)C(=O)[C@@H](NC(=O)[C@H]2CCCCN2C)C(C)C)OC(C)=O)sc1CCOCc1ccccc1` was tested, and the growth was -53% (active). For `C[C@]12CCc3sc(-c4cccc(F)c4)nc3C1=CC[C@@H]1[C@@H]2CC[C@]2(C)C(=O)CC[C@@H]12`, the growth was 7.89% (active). With `COC(=O)[C@H](C[C@H](Cc1ccccc1)NC(=O)c1csc([C@@H](C[C@H](C(C)C)N(C)C(=O)[C@@H](NC(=O)[C@H]2CCCCN2C)C(C)C)OC(C)=O)n1)NC(=O)OCc1ccccc1` the growth was -12.2% [8.5 µM] (active). `C[C@]12CC[C@H]3[C@@H](C[C@@H]4SC(Nc5ccccc5)=N[C@@]45CC(O)CC[C@]35C)[C@@H]1CCC2O` (some centres undefined) was tested, and the growth was -31.6% (active).

What follows are compounds tested on HS 578T breast in the same assay as above. Conditions: 10 µM unless noted.
`O=C(Nc1ccc(O)cc1)C(Cl)(Cl)Cl` showed a growth of 112%. With `CCCOC(=O)N[C@H]1CCc2c(Br)c(OC)c(OC)c(OC)c2-c2ccc(SC)c(=O)cc21` the growth was 1.06% (active). In the case of `CCOC(=O)[C@@H](C)C[C@H](Cc1ccccc1)NC(=O)c1csc([C@@H](C[C@H](C(C)C)N(C)C(=O)[C@@H](NC(=O)[C@H]2CCCCN2C)C(C)(C)CC)OC(C)=O)n1`, the growth is reported as -9.16% (active). For `CN1CC(CNC(=O)OCc2ccccc2)CC2c3cccc4c3c(cn4C)CC21` (centres undefined), the growth was 49.4%. For `COc1ccc(NC([Se])=NC23CC4CC(CC(C4)C2)C3)cc1`, the growth was -5.52% (active). In the case of `ClCCN(CCCl)c1ccc(/C=N\N=C\c2ccc(N(CCCl)CCCl)cc2)cc1`, the growth is reported as 78.2%. In the case of `C[C@@]12CC=C3c4nc(Nc5cccc(O)c5)sc4CC[C@]3(C)[C@H]1CC[C@]1(C)C(=O)CC[C@@H]21`, the growth is reported as 7.41% (active). Compound `O=[N+]([O-])/C=C\c1ccc(Cl)c(Cl)c1` has a growth of 17%. Work on `CC(C)OC(=O)[C@H](C)NP(=O)(Oc1ccccc1)C1CCCN(O)C1=O` (some centres undefined) yielded a growth of 92%. `COC(=O)CCC1=C(C)c2cc3[n-]c(cc4nc(cc5[n-]c(cc1n2)c(CCC(=O)OC)c5C)C=C4C)cc3C.[Cd+2]` gave a growth of 39.8%. For `C=CCn1cc(C=C2C(=O)N(C)C(=O)N(C)C2=O)c2ccccc21`, the growth was 76%. With `COC(=O)[C@@H](C)C[C@H](Cc1ccccc1)NC(=O)c1nc([C@@H](C[C@H](C(C)C)N(C)C(=O)[C@@H](NC(=O)[C@H]2C[C@H](O)CCN2C)C(C)C)OC(C)=O)sc1C(C)C` the growth was 6.61% (active). Work on `N#CC1C(C#N)C2CCC1C1C2N1c1ccccc1` (centres undefined) yielded a growth of 112%. Work on `CC(C)(NC(=O)O[C@@H]1CN2CCC1CC2)c1csc(-c2ccc(F)cc2)n1` yielded a growth of 98.2%. For `CCC(C)(C)[C@H](NC(=O)[C@H]1CCCCN1C)C(=O)N(C)[C@H](C[C@@H](OC(C)=O)c1nc(C(=O)N[C@@H](Cc2ccccc2)C[C@H](C)C(=O)O)cs1)C(C)C`, the growth was 13.3%. `C[C@]12CCc3sc(-c4ccccc4O)nc3C1=CC[C@@H]1[C@@H]2CC[C@]2(C)C(=O)CC[C@@H]12` gave a growth of 105%. `CCOC(=O)N1CC1` showed a growth of 112%. In the case of `N#CC1(C#N)C(c2ccc(N(CCCl)CCCl)cc2)OC23CCCCC2C1(C#N)C(=N)O3` (centres undefined), the growth is reported as 101%. In the case of `C=CCCCN=C=S`, the growth is reported as 98%. With `Cc1cccc(N2CCN(C(C)C#N)CC2)c1` (centres undefined) the growth was 96.3%. `O=C(Nc1ccc([N+](=O)[O-])cc1)C(Cl)(Cl)Cl` gave a growth of 99.8%. With `COP(=S)(N1CC1)N1CC1` the growth was 121%. `O=C(N/N=C\c1ccc(N(CCCl)CCCl)cc1)c1cccc([N+](=O)[O-])c1` gave a growth of 64.2%. In the case of `CC(=O)OC[C@]1(C)C=C2C(=O)[C@](C)(O)C3(CC3)C(C)=C2[C@H]1O`, the growth is reported as -21.5% (active). `CS(=O)(=O)CCN1CC2CCCC(C2)C1` showed a growth of 102%. Compound `CCOC(=O)[C@@H](C)C[C@H](Cc1ccccc1)NC(=O)c1csc([C@@H](C[C@H](C(C)C)N(C)C(=O)[C@@H](NC(=O)[C@H]2C[C@H](O)CCN2C)C(C)C)OC(C)=O)n1` has a growth of 19.4%. Compound `CNCc1cccnc1` has a growth of 107%. `Cn1cc(C=O)c2nccnc21` showed a growth of 100%. `Cc1cc(N(CCCl)CCCl)ccc1C=Nc1ccccc1-c1ccccc1` showed a growth of 104%. In the case of `CNC(=O)Oc1ccc2c(c1)OCO2`, the growth is reported as 109%. In the case of `COc1ccc(N(CC(=O)NCCC[Te]c2ccccc2)C(=O)CCSC2=C(C)C(=O)c3ccccc3C2=O)cc1`, the growth is reported as -10.3% (active). In the case of `Cn1cccc1C1CC(=O)N(CCC[Se]C#N)C1=O` (centres undefined), the growth is reported as -8.66% (active). `CC1(C)[C@H](O)[C@H](F)C[C@@]2(C)Oc3ccc(C(=O)Nc4ccc5c(c4)NC(=O)C54CCN(CCCCC#N)CC4)cc3C[C@H]12` was tested, and the growth was -13.3% (active). `CCOC(=O)[C@@H](C)C[C@H](Cc1ccccc1)NC(=O)c1nc([C@@H](C[C@H](C(C)C)N(C)C(=O)[C@@H](NC(=O)[C@H]2CCCCN2C)C(C)C)OC(C)=O)sc1CCOCc1ccccc1` was tested, and the growth was -27.9% (active). `C[C@]12CCc3sc(-c4cccc(F)c4)nc3C1=CC[C@@H]1[C@@H]2CC[C@]2(C)C(=O)CC[C@@H]12` showed a growth of 27.4%. `COC(=O)[C@H](C[C@H](Cc1ccccc1)NC(=O)c1csc([C@@H](C[C@H](C(C)C)N(C)C(=O)[C@@H](NC(=O)[C@H]2CCCCN2C)C(C)C)OC(C)=O)n1)NC(=O)OCc1ccccc1` showed a growth of 15.3% [8.5 µM]. With `C[C@]12CC[C@H]3[C@@H](C[C@@H]4SC(Nc5ccccc5)=N[C@@]45CC(O)CC[C@]35C)[C@@H]1CCC2O` (some centres undefined) the growth was 3.65% (active).
